# PubChem BioAssay (NCATS)
# Records with an inconclusive call do not appear. A number with no mark means an inactive call. Calls of active or inactive are those of the source. Calls follow the shape of the dose curve; as a rule, active = well fitted cell-killing curve with a large enough effect; inconclusive = small, poorly fitted or top-dose-only effect, or effect the other way; inactive = no such curve, though single readings can be large or run the other way.
# Experiments:
# [1] = Quantitative High-Throughput drug screen in 47 multiple myeloma cell lines against the NCATS MIPE library collection: KMS34_JCRB cell viability assay (AID 1918985); also: nearly all actives have a fitted effect of over 40% in size
# Procedure, shortened: (§1)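 Myeloma cells (500/well) treated with MIPE 4.0 compounds for 48 h at 37 °C, 5% CO2. Viability read as ATP via CellTiter-Glo luminescence after 5 min at RT; DMSO-only wells = 100%, media-only = 0% viability.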
# [2] = Quantitative High-Throughput drug screen in 47 multiple myeloma cell lines against the NCATS MIPE library collection: OPM1_PLB cell viability assay (AID 1918989); also: nearly all actives have a fitted effect of over 40% in size
# Procedure, shortened: as §1
# [3] = Quantitative High-Throughput drug screen in 47 multiple myeloma cell lines against the NCATS MIPE library collection: SKMM1_PLB cell viability assay (AID 1919863); conditions: SKMM1 myeloma viability, CellTiter-Glo ATP, 48 h; viability: stronger effect = lower value; also: nearly all actives have a fitted effect of over 35% in size
# Procedure, shortened: as §1
# [4] = Quantitative High-Throughput drug screen in 47 multiple myeloma cell lines against the NCATS MIPE library collection: U266_ATCC cell viability assay (AID 1919864); also: nearly all actives have a fitted effect of over 35% in size
# Procedure, shortened: as §1
# [5] = Quantitative High-Throughput drug screen in 47 multiple myeloma cell lines against the NCATS MIPE library collection: XG1_PLB cell viability assay (AID 1919866); also: nearly all actives have a fitted effect of over 35% in size
# Procedure, shortened: as §1
# [6] = Quantitative High-Throughput drug screen in 47 multiple myeloma cell lines against the NCATS MIPE library collection: OCIMY5_PLB cell viability assay (AID 1918988); also: nearly all actives have a fitted effect of over 65% in size
# Procedure, shortened: as §1
# [7] = Quantitative High-Throughput drug screen in 47 multiple myeloma cell lines against the NCATS MIPE library collection: XG6_PLB cell viability assay (AID 1919865); also: nearly all actives have a fitted effect of over 40% in size
# Procedure, shortened: as §1
# [8] = Quantitative High-Throughput drug screen in 47 multiple myeloma cell lines against the NCATS MIPE library collection: VP6_DJ cell viability assay (AID 1919867); also: nearly all actives have a fitted effect of over 40% in size
# Procedure, shortened: as §1
# [9] = Quantitative High-Throughput drug screen in 47 multiple myeloma cell lines against the NCATS MIPE library collection: UTMC2_PLB cell viability assay (AID 1919868); conditions: CellTiter-Glo ATP luminescence, 48 h; viability (% of DMSO control): at 45.8 µM (top of the series); also: nearly all actives have a fitted effect of over 55% in size
# Procedure, shortened: as §1
# Potency is read from the fitted curve at half-maximal effect.
Structure (SMILES),Potency [1],Potency [2],viability [3],Potency [4],Potency [5],Potency [6],Potency [7],Potency [8],Potency [9],Potency [3]
Oc1ccc(C2CNCCc3c2cc(O)c(O)c3Cl)cc1 (stereo not given),14.8 µM (active),inactive,103%,inactive,inactive,–,–,–,–,–
CNC[C@H](O)c1cccc(O)c1,inactive,inactive,–,–,inactive,0.332 µM (active),inactive,1.32 µM (active),0.0021 µM (active),–
CCCc1nc2c(C)cc(-c3nc4ccccc4n3C)cc2n1Cc1ccc(-c2ccccc2C(=O)O)cc1,inactive,inactive,142%,–,20.9 µM (active),–,23.5 µM (active),16.6 µM (active),–,–
C[C@]12CC[C@H](O)CC1=CC[C@@H]1[C@H]2CC[C@]2(C)C(c3cccnc3)=CC[C@H]12,inactive,–,–,inactive,3.23 µM (active),inactive,–,8.12 µM (active),–,1.82 µM (active)
COc1cc2nccc(Oc3ccc(NC(=O)NC4CC4)c(Cl)c3)c2cc1C(N)=O,18.7 µM (active),16.6 µM (active),–,7.43 µM (active),18.7 µM (active),3.32 µM (active),3.32 µM (active),–,2.64 µM (active),13.2 µM (active)
CC[C@@H](C)[C@H](NC(=O)[C@H](CC1CCCCC1)NC(=O)c1ccno1)C(=O)N1CCC2(CCc3ccccc32)CC1,7.43 µM (active),inactive,–,–,–,8.33 µM (active),–,–,–,–
NC(=O)c1ccc(I)c([N+](=O)[O-])c1,inactive,23.5 µM (active),102%,–,18.7 µM (active),–,–,–,–,–
CCCCNc1cc(C(=O)O)cc(S(N)(=O)=O)c1Oc1ccccc1,inactive,inactive,158%,–,inactive,–,–,inactive,–,–
c1ccc([C@H]2CN3CCSC3=N2)cc1,inactive,–,159%,inactive,16.6 µM (active),inactive,–,–,inactive,–
CCCCCCCc1ccc(CCc2cccc(O)c2C(=O)O)cc1,inactive,20.9 µM (active),–,inactive,–,–,–,–,29.6 µM (active),–
OC[C@H](Cc1ccccc1)Nc1nc(Oc2ccc3c(c2)CCC3)nc2c1ncn2Cc1ccc(-c2ccccc2)cc1,18.7 µM (active),11.8 µM (active),–,–,–,–,–,inactive,–,–
Nc1nc2c(ncn2COCCO)c(=O)[nH]1,inactive,inactive,125%,inactive,18.7 µM (active),inactive,inactive,inactive,–,–
